A selection: hits, their analogues and other compounds. The true share with any hit is near 12%.
RORgamma inh = blocks mouse ROR gamma transcriptional activity | P51450 | Drosophila S2 Gal4-RORgamma UAS-luciferase reporter, 20 h | Potency, µM (titrated, usually from 53.6 µM), actives largely listed as inhibitors | 5.4% of 310,000 active | AID 2551; also: nearly all actives have a fitted effect of over 60% in size
Target sequence (P51450 whole entry, looked up, the tested form may be a part): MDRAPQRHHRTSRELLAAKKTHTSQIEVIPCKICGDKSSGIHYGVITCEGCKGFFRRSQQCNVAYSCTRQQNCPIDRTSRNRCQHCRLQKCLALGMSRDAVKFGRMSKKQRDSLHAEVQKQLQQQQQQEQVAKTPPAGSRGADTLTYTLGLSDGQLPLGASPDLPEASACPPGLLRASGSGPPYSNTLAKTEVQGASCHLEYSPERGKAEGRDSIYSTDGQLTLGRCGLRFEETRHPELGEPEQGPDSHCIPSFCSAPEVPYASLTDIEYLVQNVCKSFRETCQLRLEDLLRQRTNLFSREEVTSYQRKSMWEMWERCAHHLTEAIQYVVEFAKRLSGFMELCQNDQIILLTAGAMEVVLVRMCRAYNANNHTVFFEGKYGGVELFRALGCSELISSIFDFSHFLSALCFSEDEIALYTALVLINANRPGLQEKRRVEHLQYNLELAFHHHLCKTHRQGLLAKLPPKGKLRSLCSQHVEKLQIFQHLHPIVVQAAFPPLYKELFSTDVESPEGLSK
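In this cell-based reporter format, copper sulfate (700 uM final) drives Gal4–ROR gamma fusion expression from a metallothionein promoter in Drosophila Schneider cells; compounds preincubated 1 hr, reporter read after 20 hr at ambient temperature.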
PLK1 PBD inh = blocks phosphopeptide binding to human PLK1 polo-box domain. Potency, µM, most hits filed as inhibitors. 2.8% of 360,000 active. P53350. Plk1 PBD binding of FITC phosphopeptide, fluorescence polarization; also: series mostly up to about 57 µM; nearly all actives have a fitted effect of over 65% in size
VP16 counter = inhibits Gal4-VP16 luciferase reporter, ROR gamma counter-screen | Drosophila S2 Gal4-VP16 UAS-luciferase, luminescence, 20 h | 3.5% of 310,000 active | AID 2546 | Potency, µM (doses to about 53.6 µM), actives largely listed as inhibitors;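 also: Gal4-VP16 expression switched on by copper sulfate through the metallothionein promoter; nearly all actives have a fitted effect of over 50% in size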
Sfp PPTase inh = blocks B. subtilis Sfp PPTase activity; Q9F4F7; 3.5% of 310,000 active; Potency, µM, usual class: inhibitors; Biochemical Sfp PPTase activity, qHTS;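 also: the enzyme is Sfp with the accession as filed and its product quenches rhodamine fluorescence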
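Fluorescence-quenching assay with 15 nM Sfp, 5 uM rhodamine-CoA and 12.5 uM BHQ-2-labelled ybbR peptide in pH 7.6 Hepes/MgCl2 buffer. Enzyme was pre-incubated with compound for 15 min at room temperature. Rate was taken from the 30-min fluorescence change (525/598 nm).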
ALDH1A1 inh = blocks purified human ALDH1A1 activity. Purified ALDH1A1, NADH fluorescence, propionaldehyde substrate. Potency, µM (highest dose often 75.3 µM), usual class: inhibitors. 7.3% of 220,000 active; active = well fitted inhibition curve with a large enough effect, not every such curve was filed as active; inconclusive = small, poorly fitted or top-dose-only effect, or another doubt; inactive = no such curve, though single readings can be large or run the other way
Hits are given with their value; 0 = inactive; ? = inconclusive; - = not tested or not shown; [ ] = another dose, or the depositor's remark. Unless noted, calls follow the shape of the dose curve; as a rule, active = well fitted curve in the direction sought with a large enough effect; inconclusive = small, poorly fitted or top-dose-only effect, or another doubt; inactive = no such curve, though single readings can be large; an effect the other way counts as inactive or inconclusive.

SMILES	RORgamma inh	PLK1 PBD inh	VP16 counter	Sfp PPTase inh	ALDH1A1 inh
CCc1nc(NCC2CC2)c2nnn(Cc3ccccc3)c2n1	-	0	-	-	-
COc1cccc(NC(=O)NCc2ccccc2F)c1	?	12µM	0	0	0
COc1ccc(CNC(=O)OC2CC3CC2[C@H]2CCCCN2C3=O)cc1 (stereo partly drawn)	-	0	-	-	-
CC(=O)n1cc([C@@H]2C=C(C(=O)N3CCN(Cc4ccccc4)CC3)O[C@H](OCc3ccc(CO)cc3)C2)c2ccccc21	0	0	0	0	15.8µM
COc1ccc(OC)c(C2Nc3c(Cl)ccc(C(=O)O)c3C3C=CCC32)c1 (stereo not drawn)	0	?	0	22.4µM	0
CC(C)c1ccc(CC(=O)N2CCC2(C)C(=O)NS(=O)(=O)c2cccc(C#N)c2)cc1 (stereo not drawn)	-	0	-	-	-
O=C1CCCC2=C1C(c1ccncc1)n1c(nc3ccccc31)N2 (stereo not drawn)	0	27µM	0	0	?
CN(Cc1ccccc1)C(=O)COC(=O)c1cc(NS(=O)(=O)c2cccs2)ccc1O	0	0	0	0	0
O=C(CCc1nnc(CCCCc2ccccc2)o1)NCCN1CCOC1=O	0	0	0	0	0.112µM
O=C(NC1=NCCS1)C1CCN(S(=O)(=O)c2ccccc2C(F)(F)F)CC1	-	0	-	-	-
COc1ccccc1C(=O)NC(=S)Nc1ccc(N2CCCC2)cc1	?	0	0	0	0
Cc1ccc(S(=O)(=O)NC(=S)NC2CCCCC2)cc1	3.16µM	0	14.1µM	0	35.5µM
C=CCNC(=O)c1c(CSc2ccc(F)cc2)noc1C(=O)NCCC	-	0	-	-	-
CCCCNCC(=O)Nc1sc(C)c(C)c1C(=O)OCC	13µM	0	?	0	0
N#Cc1c(-c2ccccc2)nc(SCC(=O)N2c3ccccc3Sc3ccccc32)[nH]c1=O	0	18.9µM	0	0	-
CCCC(=O)N1CCN(C2=NS(=O)(=O)c3ccccc32)CC1	0	0	0	0	0
CC1=NN(C(=O)c2ccc(Cn3cc([N+](=O)[O-])cn3)cc2)C(O)(C(F)(F)F)C1 (stereo not drawn)	10µM	0	13µM	0	0
CC(OC(=O)Cc1c(F)cccc1Cl)C(=O)NC1(C#N)CCCCC1 (stereo not drawn)	-	0	-	-	-
CCc1ccc(N(C(=O)c2snc(C(N)=O)c2N)C(C(=O)NC2CCCC2)c2ccncc2)cc1 (stereo not drawn)	0	0	0	0	-
CC1(Cc2ccc(F)c(Cl)c2)C(=O)Nc2c(Cl)cccc21 (stereo not drawn)	-	0	-	-	-
O=C(CSc1nnnn1-c1ccccc1)N1CCc2ccccc21	0	0	0	0	0
COc1ccc(-n2c(=S)[nH]c3[nH]ncc3c2=O)cc1	0	0	0	50µM	-
NC(=O)CSc1nnc(-c2ccc(S(=O)(=O)N3CCCCC3)cc2)n1-c1ccccc1	0	0	0	0	15.8µM
CN(NS(=O)(=O)c1ccc(Cl)cc1)c1ncc(C(F)(F)F)cc1Cl	2.24µM	0	3.16µM	0	?
CCCCn1c(N)c(N(CCOC)C(=O)CSc2nnc(-c3ccc(F)cc3)n2N)c(=O)[nH]c1=O	-	0	-	-	-
SMILES	RORgamma inh	PLK1 PBD inh	VP16 counter	Sfp PPTase inh	ALDH1A1 inh
Cn1c(C23CC4CC(CC(C4)C2)C3)n[nH]c1=S	5µM	0	8.9µM	0	0
Cc1ccc(C(=O)Nc2ncc([N+](=O)[O-])s2)cc1	0.89µM	0	2µM	0	-
O=C1NC[C@@H](CCCCN2C[C@H](Cc3ccc(O)cc3)N(CCC3CCCCC3)C(=O)C2=O)N(CC2CCCCC2)C1=O	-	0	-	-	-
O=C(O)c1ccc2c(=O)n(-c3ccccc3)c(=S)[nH]c2c1	0	0	0	0	-
Cc1ccccc1CSCC(=O)N/N=C/c1cccs1	17.8µM	0	0	0	0
Cc1ccc(C)n1-c1ccc(C(=O)/C=C/N(C)C)cc1	0	0	0	0	?
CCCN(CCC)C(=S)NC(=O)c1ccc(Cl)cc1Cl	0.282µM	0	0.891µM	0	0
CCn1c(=O)c(-[n+]2ccccc2)c(O)c2ccccc21	0	0	0[0.365 µM]	13µM	25µM
N#CC1=C(N)C(C#N)(C#N)C(c2ccc[nH]2)C2CCCC=C12 (stereo not drawn)	?	0	0	56µM	?
Cc1ccc2cccc(NC(=S)NC(=O)c3c(Br)cnn3C)c2n1	3.98µM	0	?	0	?
CC(=O)OC[C@@H]1O[C@H](CCO/N=C(\C)CCN2CCc3nc(-c4ccccc4)c(-c4ccccc4)cc3C2)C=C[C@@H]1OC(C)=O	0[10 µM]	-	0[10 µM]	0	0[13.5 µM]
COc1ccccc1/C=C/C(=O)Nc1cccnc1Cl	?	0	0	0	-
COc1ccc(OC)c(-c2nnc3n2N=C(c2c(OC)cccc2OC)CS3)c1	0	-	0	0	-
O=C(OCc1ccccc1)c1ccc(Br)o1	0	0	0	0	0
Clc1ccccc1CNCC1CCC(CNCc2ccccc2Cl)CC1 (stereo not drawn)	0	-	0	0	0
COc1ccccc1C(=O)NNC(=S)NC(=O)c1cc(OC)c(OC)c(OC)c1	?	0	0	0	0
COc1ccccc1NC(=O)C1=C(C)Nc2ncnn2C1c1cccs1 (stereo not drawn)	0	0	0	0	0
CCOC(=O)C1CCCN(C(=O)c2ccc([N+](=O)[O-])cc2)C1 (stereo not drawn)	0	0	0	0	?
CSc1ccccc1NC(=S)Nc1cccc(C(F)(F)F)c1	0	0	?	0	?
COC(=O)c1ccc(CNC(=O)c2ccccc2C(=O)NCC2(CBr)OCCO2)cc1	-	0	-	-	-
CNC(=S)N/N=C/c1cn(CCOc2cccc(OC)c2)c2ccccc12	1µM	0	5µM	?	?
Cc1cc(C(=O)N/N=C/c2ccco2)n[nH]1	0	0	0	0	0
CCCOC(=O)c1ccc(NC(=O)Oc2ccccc2)cc1	0	0	0	0	25.1µM
CN(C)c1ccc(/C=N/NC(=O)C(O)(c2ccccc2)c2ccccc2)o1	8.9µM	0	11µM	2.8µM	0
CC(=O)Nc1ccc(Nc2cc(-c3ccccc3)nc3ncnn23)cc1	0	0	0	0	0
SMILES	RORgamma inh	PLK1 PBD inh	VP16 counter	Sfp PPTase inh	ALDH1A1 inh
CC1CC2=C(NC(=S)NC2c2ccccc2F)/C(=C/c2ccccc2F)C1 (stereo not drawn)	2.8µM	?	6.3µM	?	0.56µM
CC1Cc2ccccc2N1C(=O)CSc1nnc(CNc2ccccc2)o1 (stereo not drawn)	0	0	0	0	25µM
C=CCOC(=O)N[C@@H](Cc1ccccc1)/C(C(=O)OC)=C(\C)NCc1ccccc1	?	-	0	0	?
CCOc1ccc(NC(=S)NC23CC4CC(CC(C4)C2)C3)cc1	3.2µM	0	2.8µM	0	-
COc1cccc(NC(=O)Cn2c(=O)oc3ccccc32)c1	0	0	0	0	0
CCCCNC(=O)C1(C)CCCCN1C(=O)c1cc2ccccc2s1 (stereo not drawn)	-	0	-	-	-

Assay outcomes: PubChem, National Center for Advancing Translational Sciences (NCATS)
